Data: PubChem BioAssay (NCATS)
“And” between values parts separate entries of the source, which are not always exact repeats. Equal entries are not always repeated. Results filed as inconclusive are left out. The source made the active and inactive calls. Unless noted, calls follow the shape of the dose curve; as a rule, active = well fitted curve in the direction sought with a large enough effect; inconclusive = small, poorly fitted or top-dose-only effect, or another doubt; inactive = no such curve, though single readings can be large; an effect the other way counts as inactive or inconclusive.

Experiments:
[1] = molecular target: Calcium and integrin-binding protein 1 (Homo sapiens) (UniProt Q99828); test: Primary qHTS for Identification of Calcium Integrin Binding Protein 1 (CIB1) Competitor (AID 1508620);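 also: GST tagged CIB1 binding a fluorescein labelled alphaIIb integrin peptide tracer; top concentration of the series differs between compounds; % is scaled to controls: 0 for no effect and ±100 for the full control effect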
Chain of Calcium and integrin-binding protein 1 (Homo sapiens) (Q99828 whole entry, looked up): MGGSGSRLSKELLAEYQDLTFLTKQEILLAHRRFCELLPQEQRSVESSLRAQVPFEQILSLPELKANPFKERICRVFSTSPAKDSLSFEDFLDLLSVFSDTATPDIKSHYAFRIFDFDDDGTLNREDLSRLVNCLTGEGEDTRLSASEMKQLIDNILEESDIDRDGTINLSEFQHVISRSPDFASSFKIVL
In short: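 CIB1-GST (1 uM final) and compound incubated 15 min at room temperature before adding FITC-alphaIIb peptide tracer (100 nM final). Competition for binding read by fluorescence polarization (ex 480, em 540) after another 15 min at room temperature.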

[2] = molecular target: Glutathione peroxidase 1 (Homo sapiens) (UniProt P07203); test: Primary qHTS Assay for Inhibitors of Recombinant Selenoprotein Glutathione Peroxidase 1 (GPX1) (AID 1845191); also: nearly all actives have a fitted effect of over 65% in size
Chain of Glutathione peroxidase 1 (Homo sapiens) (P07203 whole entry, looked up): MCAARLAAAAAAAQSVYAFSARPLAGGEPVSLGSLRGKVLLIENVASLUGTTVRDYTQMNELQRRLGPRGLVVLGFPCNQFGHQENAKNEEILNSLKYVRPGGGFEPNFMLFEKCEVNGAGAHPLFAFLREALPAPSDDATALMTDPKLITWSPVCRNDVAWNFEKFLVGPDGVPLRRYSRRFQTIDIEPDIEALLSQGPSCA
In short: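 10 nM GPX1 + cpd, 30 min RT; start w/ 1 mM GSH, 0.5 mM cumene hydroperoxide, 0.5 mM NADPH, 100 nM GR, 0.01% BSA; buffer 50 mM Tris-HCl pH 7.5, 2 mM EDTA, 150 mM NaCl; Fl 340/450, 0 & 15 min.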

[3] = molecular target: Phospholipid hydroperoxide glutathione peroxidase GPX4 (Homo sapiens) (UniProt P36969); test: Primary qHTS Assay for Inhibitors of Recombinant Selenoprotein Glutathione Peroxidase 4 (GPX4) (AID 1845192); details: outcome: dose series up to 50 µM unless noted; also: nearly all actives have a fitted effect of over 65% in size
Chain of Phospholipid hydroperoxide glutathione peroxidase GPX4 (Homo sapiens) (P36969 whole entry, looked up): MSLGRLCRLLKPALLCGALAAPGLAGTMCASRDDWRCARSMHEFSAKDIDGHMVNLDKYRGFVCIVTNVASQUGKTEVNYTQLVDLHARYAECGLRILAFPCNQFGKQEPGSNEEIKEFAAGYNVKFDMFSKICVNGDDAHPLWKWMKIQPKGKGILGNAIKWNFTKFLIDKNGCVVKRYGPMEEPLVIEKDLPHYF
In short: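 NADPH consumption, followed by fluorescence at 340/450 nm between 0 and 15 min, reports GPX4 activity via coupled glutathione reductase (100 nM). Enzyme 200 nM was pre-exposed to compound 30 min; 0.5 mM cumene hydroperoxide and 1 mM GSH served as substrates.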

[4] = molecular target: Luciferin 4-monooxygenase (Photinus pyralis) (UniProt P08659); test: Primary firefly luciferase (FLuc) qHTS assay for identification of artifact compounds. (AID 1845220); also: nearly all actives have a fitted effect of over 60% in size
In short: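 Cell-free, 1536-well qHTS. Buffer pH 7.6 with 0.01% Tween-20 and 0.05% BSA; 10 uM D-luciferin, 10 uM ATP; 10 nM P. pyralis luciferase; luminescence after 5 min.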

[5] = Primary fluorescence-based thiol-reactive (MSTI) qHTS assay for identification of artifact compounds. (AID 1845221); also: nearly all actives have a fitted effect of over 65% in size; also: potency is read from the fitted curve at half-maximal effect
In short: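 Compounds were incubated 1 h at room temperature in the dark with the MSTI probe (4 uM) in PBS pH 7.4, 2% DMSO. Signals were normalized between Acetyl-MSTI and MSTI.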

[6] = tested on: Nanoluciferase (engineered Oplophorus gracilirostris luciferase); test: Primary Nanoluciferase (NLuc) qHTS assay for identification of artifact compounds. (AID 1845222);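 also: 0% = DMSO and -100% = no enzyme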
In short: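 Compounds are pinned into diluted (1:55) conditioned medium of NLuc-expressing S16 cells and held 15 min at room temperature protected from light. Nano-Glo substrate follows, and luminescence is read 5 min later.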

[7] = Primary redox qHTS assay for identification of artifact compounds. (AID 1845223);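 also: 0% = DMSO and 100% = reference compound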
In short: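 Amplex Red (25 uM) and HRP (250 mU/mL) in HBSS, with compounds for 15 min, then 250 uM DTT for 30 min, room temperature, dark. Fluorescence 525/598 nm read; normalized to DMSO and 10 uM DA3003; Hill fit.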

C33A = test: Primary qHTS to identify gynecologic anti-cancer compounds using libraries of approved drugs and bioactive compounds (AID 1345084); details: Gynecologic cancer cell panel viability, ATPlite luminescence, 48 h; series mostly up to 57.5 µM; also: % is scaled to controls: 0 for no effect and ±100 for the full control effect; nearly all actives have a fitted effect of over 55% in size
In short: (§1)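 Luminescence from the ATPlite ATP-monitoring reagent indicates viable cell number; lower signal means cytotoxicity. Cells received compound 16 h after seeding and were exposed for 48 h across five concentrations.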

CASKI = test: as above; details: Gynecologic cancer cell panel viability, ATPlite luminescence, 48 h; series mostly up to 57.5 µM
In short: as §1

Es-2 = test: as above; details: Gynecologic cancer cell panel viability, ATPlite luminescence, 48 h; series mostly up to 57.5 µM
In short: as §1

HeLa = test: as above; details: Gynecologic cancer cell panel viability, ATPlite luminescence, 48 h; series mostly up to 57.5 µM
In short: as §1

Hek293T = test: as above; details: Gynecologic cancer cell panel viability, ATPlite luminescence, 48 h, control line for the selectivity index; series mostly up to 57.5 µM
In short: as §1

JEG-3 = test: as above; details: Gynecologic cancer cell panel viability, ATPlite luminescence, 48 h; series mostly up to 57.5 µM
In short: as §1

OV90 = test: as above; details: Gynecologic cancer cell panel viability, ATPlite luminescence, 48 h; series mostly up to 57.5 µM
In short: as §1

Tov-21-G = test: as above; details: Gynecologic cancer cell panel viability, ATPlite luminescence, 48 h; series mostly up to 57.5 µM
In short: as §1

Tov112D = test: as above; details: Gynecologic cancer cell panel viability, ATPlite luminescence, 48 h; series mostly up to 57.5 µM
In short: as §1

[8] = tested on: Zika virus NS2B-NS3 protease (linked construct); test: Primary screen NINDS Rhodamine qHTS for Zika virus inhibitors (AID 1347160); also: nearly all actives have a fitted effect of over 55% in size
In short: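 Purified linked NS2B-NS3 protease (NS2B hydrophilic domain joined to NS3 protease by flexible linker), 25 nM in 10 mM Tris-HCl pH 8.0, 0.01% Tween 20. Compounds titrated, 15 min preincubation at room temperature; 1.5 microM Rhodamine110 substrate, FITC fluorescence change over 15 min.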

[9] = Primary qHTS for inhibitors of nuclear receptor binding SET domain protein 2 (NSD2) in an isogenic RCH-ACV NSD2 p.E1099K mutant (9B) (AID 1645876); also: nearly all actives have a fitted effect of over 70% in size; also: potency is read from the fitted curve at half-maximal effect
[10] = Primary qHTS for inhibitors of nuclear receptor binding SET domain protein 2 (NSD2) in an RCH-ACV wild type WT cells (2C) (AID 1645877); also: nearly all actives have a fitted effect of over 70% in size; also: potency is read from the fitted curve at half-maximal effect
[11] = qHTS drug screen for cell cycle checkpoint inhibitors in PARPi-resistant BRCA-mutant ovarian cancer cell lines. (AID 1963452; calls by dose curve); details: PEO1/OlaR viability, CellTiter-Glo luminescence, 96 h, stronger effect = lower value
In short: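 PEO1, PEO4 and PEO1/OlaR ovarian cancer cells, 600 per well, exposed 96 h at 37C to a dilution series. Viability read by CellTiter-Glo luminescence, normalized to DMSO and empty wells; activity summarized as Z-AUC.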

[12] = measured here: PEO1 parental Z-AUC

N#Cc1c[nH]c2c(C(=O)N3CCN(CCc4ccc(F)cc4)CC3)cccc12
inactive: outcome [1] | Potency [2] | Potency [3] | Potency [4] | Potency [5] | Potency [6] | Potency [7] | Potency (C33A) | Potency (CASKI) | Potency (Es-2) | Potency (HeLa) | Potency (Hek293T) | Potency (JEG-3) | Potency (OV90) | Potency (Tov-21-G) | Potency (Tov112D)

O=S(=O)(c1cccc2ccccc12)n1ccc2ccc(N3CCN4CCCC4C3)cc21 (centres undefined)
inactive: Potency [8] | Potency [2] | Potency [3] | Potency [4] | Potency [6] | Potency (C33A) | Potency (CASKI) | Potency (Es-2) | Potency (HeLa) | Potency (Hek293T) | Potency (JEG-3) | Potency (OV90) | Potency (Tov-21-G) | Potency (Tov112D)
active: Potency [9] 14.5 µM | Potency [10] 14.5 µM

CNCc1ccc(C)c(NC(=O)c2ccc(Nc3nc(-c4ccccc4)c4ccccc4n3)cc2)c1
inactive: Potency [8] | outcome [1] | Potency [2] | Potency [3] | Potency [4] | Potency [5] | Potency [6] | Potency [7] | Z-AUC [11] -0.484 | Potency (C33A) | Potency (CASKI) | Potency (Es-2) | Potency (HeLa) | Potency (Hek293T) | Potency (JEG-3) | Potency (OV90) | Potency (Tov-21-G) | Potency (Tov112D)
-0.199: Z-AUC [11, 12]
active: Potency [9] 7.42 µM | Potency [10] 7.42 µM
-0.532: Z-AUC ([11]; measured here: PEO4 Z-AUC)

O=C(Nc1ccc(F)cc1)N1CCc2ccccc2C1c1ccc(C(F)(F)F)cc1 (centres undefined)
active: Potency [9] 18.3 µM | Potency [10] 18.3 µM | Potency [5] 47.4 nM
inactive: Potency [8] | outcome [1] | Potency [2] | Potency [3] | Potency [4] | Potency [6] | Potency [7] | Potency (C33A) | Potency (CASKI) | Potency (Es-2) | Potency (HeLa) | Potency (Hek293T) | Potency (JEG-3) | Potency (OV90) | Potency (Tov-21-G) | Potency (Tov112D)

O=[N+]([O-])c1ccc(-[n+]2nc(-c3ccccc3)nn2-c2ccc(I)cc2)cc1
active: Potency [5] 10600 nM
inactive: Potency [8] | outcome [1] | Potency [9] | Potency [10] | Potency [2] | Potency [3] | Potency [4] | Potency [7] | Potency (C33A) | Potency (CASKI) | Potency (Es-2) | Potency (HeLa) | Potency (Hek293T) | Potency (JEG-3) | Potency (Tov112D)

Cc1nc2ccc(C(=O)N3CCC4(CC3)CC(=O)c3c(cnn3C(C)C)C4)cc2[nH]1
inactive: outcome [1] | Potency [2] | Potency [3] | Z-AUC [11] -0.421
-0.0398: Z-AUC ([11]; measured here: PEO4 Z-AUC)
-0.389: Z-AUC [11, 12]

COc1cc2ncnc(Nc3ccc(Oc4ccccc4)cc3)c2cc1OC
inactive: Potency [8] | Potency [4] | Potency [5] | Potency [6] | Potency [7] | Potency (C33A) | Potency (JEG-3) | Potency (OV90)
active: Potency [9] 4.59 µM

COc1cc(N2CCOCC2)ccc1Nc1ncc(F)c(Nc2ccccc2NS(C)(=O)=O)n1
inactive: Potency [8] | outcome [1] | Potency [2] | Potency [3] | Potency [4] | Potency [6] | Potency [7] | Potency (Es-2)
active: Potency [9] 8.17 µM | Potency [10] 8.17 µM | Potency [5] 2380 nM

O=c1c(-n2ccnn2)c[nH]n1-c1cc(N2CCOCC2)ncn1
1.55: Z-AUC ([11]; measured here: PEO4 Z-AUC)
0.854: Z-AUC [11, 12]
inactive: outcome [1] | Potency [2] | Potency [3] | Z-AUC [11] 1.14
active: Potency [9] 20.9 µM | Potency [10] 20.9 µM

COCCOCCOc1ccc(C2=N[C@@](C)(C(=O)O)CS2)c(O)c1
inactive: Potency [2] | Potency [3] | Potency [4] | Potency [6] | Potency (C33A) | Potency (CASKI) | Potency (Es-2) | Potency (HeLa) | Potency (Hek293T) | Potency (JEG-3) | Potency (Tov-21-G)
active: Potency [10] 10.3 µM | Potency [5] 377 nM

C=C1[C@@H](C)[C@H]2[C@H](Cc3c[nH]c4ccccc34)NC(=O)[C@]23C(=O)/C=C/C(=O)[C@H](O)/C(C)=C\[C@@H](C)C/C=C/[C@H]3[C@@H]1O
active: Potency [9] 3.99 µM
inactive: Potency [8] | outcome [1] | Potency [2] | Potency [3] | Potency [4] | Potency [5] | Potency [6] | Potency [7] | Potency (C33A) | Potency (CASKI) | Potency (Es-2) | Potency (Hek293T) | Potency (JEG-3) | Potency (OV90) | Potency (Tov112D)

Cc1ccc(CCCO)c(NCc2ccc3nc(NCCCN4CCOCC4)n(Cc4nc(C)ccc4O)c3c2)c1
active: Potency [9] 12.9 µM | Potency [10] 11.5 µM
inactive: Potency [8] | outcome [1] | Potency [2] | Potency [3] | Potency [4] | Potency [6] | Potency (C33A) | Potency (CASKI) | Potency (Es-2) | Potency (HeLa) | Potency (Hek293T) | Potency (JEG-3) | Potency (Tov-21-G) | Potency (Tov112D)

CCN(CCCOc1ccc2c(Nc3cc(CC(=O)Nc4cccc(F)c4)[nH]n3)ncnc2c1)CCOP(=O)(O)O
inactive: Potency [8] | Potency [2] | Potency [3] | Potency [4] | Potency [5] | Z-AUC [11] 1.19 | Potency (C33A) | Potency (Es-2) | Potency (HeLa) | Potency (Hek293T) | Potency (JEG-3) | Potency (OV90)
0.183: Z-AUC ([11]; measured here: PEO4 Z-AUC)
0.684: Z-AUC [11, 12]
active: Potency [9] 5.9 µM | Potency [10] 32.5 nM and 37.2 nM
